Screens from PubChem BioAssay.
The list is not random: actives were taken first. Their share in the collection is about 3.5%.
Pf apPOL block: Pf-apPOL DNA polymerase inhibition; 0.25% of 210,000 active; inhibition, % at 10 µM; Recombinant Pf-apPOL, molecular beacon fluorescence, 1.5 h
mHTT CaM bind: inhibitors of human mutant huntingtin-calmodulin interaction. inhibition, % at 15 µM. AID 1671202. 3.6% of 190,000 active. AlphaScreen His-mHTT/GST-CaM binding, luminescence;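 also: 0% = both proteins with DMSO and 100% = one protein alone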
Target sequence (P42858 whole entry, looked up, stated change not applied): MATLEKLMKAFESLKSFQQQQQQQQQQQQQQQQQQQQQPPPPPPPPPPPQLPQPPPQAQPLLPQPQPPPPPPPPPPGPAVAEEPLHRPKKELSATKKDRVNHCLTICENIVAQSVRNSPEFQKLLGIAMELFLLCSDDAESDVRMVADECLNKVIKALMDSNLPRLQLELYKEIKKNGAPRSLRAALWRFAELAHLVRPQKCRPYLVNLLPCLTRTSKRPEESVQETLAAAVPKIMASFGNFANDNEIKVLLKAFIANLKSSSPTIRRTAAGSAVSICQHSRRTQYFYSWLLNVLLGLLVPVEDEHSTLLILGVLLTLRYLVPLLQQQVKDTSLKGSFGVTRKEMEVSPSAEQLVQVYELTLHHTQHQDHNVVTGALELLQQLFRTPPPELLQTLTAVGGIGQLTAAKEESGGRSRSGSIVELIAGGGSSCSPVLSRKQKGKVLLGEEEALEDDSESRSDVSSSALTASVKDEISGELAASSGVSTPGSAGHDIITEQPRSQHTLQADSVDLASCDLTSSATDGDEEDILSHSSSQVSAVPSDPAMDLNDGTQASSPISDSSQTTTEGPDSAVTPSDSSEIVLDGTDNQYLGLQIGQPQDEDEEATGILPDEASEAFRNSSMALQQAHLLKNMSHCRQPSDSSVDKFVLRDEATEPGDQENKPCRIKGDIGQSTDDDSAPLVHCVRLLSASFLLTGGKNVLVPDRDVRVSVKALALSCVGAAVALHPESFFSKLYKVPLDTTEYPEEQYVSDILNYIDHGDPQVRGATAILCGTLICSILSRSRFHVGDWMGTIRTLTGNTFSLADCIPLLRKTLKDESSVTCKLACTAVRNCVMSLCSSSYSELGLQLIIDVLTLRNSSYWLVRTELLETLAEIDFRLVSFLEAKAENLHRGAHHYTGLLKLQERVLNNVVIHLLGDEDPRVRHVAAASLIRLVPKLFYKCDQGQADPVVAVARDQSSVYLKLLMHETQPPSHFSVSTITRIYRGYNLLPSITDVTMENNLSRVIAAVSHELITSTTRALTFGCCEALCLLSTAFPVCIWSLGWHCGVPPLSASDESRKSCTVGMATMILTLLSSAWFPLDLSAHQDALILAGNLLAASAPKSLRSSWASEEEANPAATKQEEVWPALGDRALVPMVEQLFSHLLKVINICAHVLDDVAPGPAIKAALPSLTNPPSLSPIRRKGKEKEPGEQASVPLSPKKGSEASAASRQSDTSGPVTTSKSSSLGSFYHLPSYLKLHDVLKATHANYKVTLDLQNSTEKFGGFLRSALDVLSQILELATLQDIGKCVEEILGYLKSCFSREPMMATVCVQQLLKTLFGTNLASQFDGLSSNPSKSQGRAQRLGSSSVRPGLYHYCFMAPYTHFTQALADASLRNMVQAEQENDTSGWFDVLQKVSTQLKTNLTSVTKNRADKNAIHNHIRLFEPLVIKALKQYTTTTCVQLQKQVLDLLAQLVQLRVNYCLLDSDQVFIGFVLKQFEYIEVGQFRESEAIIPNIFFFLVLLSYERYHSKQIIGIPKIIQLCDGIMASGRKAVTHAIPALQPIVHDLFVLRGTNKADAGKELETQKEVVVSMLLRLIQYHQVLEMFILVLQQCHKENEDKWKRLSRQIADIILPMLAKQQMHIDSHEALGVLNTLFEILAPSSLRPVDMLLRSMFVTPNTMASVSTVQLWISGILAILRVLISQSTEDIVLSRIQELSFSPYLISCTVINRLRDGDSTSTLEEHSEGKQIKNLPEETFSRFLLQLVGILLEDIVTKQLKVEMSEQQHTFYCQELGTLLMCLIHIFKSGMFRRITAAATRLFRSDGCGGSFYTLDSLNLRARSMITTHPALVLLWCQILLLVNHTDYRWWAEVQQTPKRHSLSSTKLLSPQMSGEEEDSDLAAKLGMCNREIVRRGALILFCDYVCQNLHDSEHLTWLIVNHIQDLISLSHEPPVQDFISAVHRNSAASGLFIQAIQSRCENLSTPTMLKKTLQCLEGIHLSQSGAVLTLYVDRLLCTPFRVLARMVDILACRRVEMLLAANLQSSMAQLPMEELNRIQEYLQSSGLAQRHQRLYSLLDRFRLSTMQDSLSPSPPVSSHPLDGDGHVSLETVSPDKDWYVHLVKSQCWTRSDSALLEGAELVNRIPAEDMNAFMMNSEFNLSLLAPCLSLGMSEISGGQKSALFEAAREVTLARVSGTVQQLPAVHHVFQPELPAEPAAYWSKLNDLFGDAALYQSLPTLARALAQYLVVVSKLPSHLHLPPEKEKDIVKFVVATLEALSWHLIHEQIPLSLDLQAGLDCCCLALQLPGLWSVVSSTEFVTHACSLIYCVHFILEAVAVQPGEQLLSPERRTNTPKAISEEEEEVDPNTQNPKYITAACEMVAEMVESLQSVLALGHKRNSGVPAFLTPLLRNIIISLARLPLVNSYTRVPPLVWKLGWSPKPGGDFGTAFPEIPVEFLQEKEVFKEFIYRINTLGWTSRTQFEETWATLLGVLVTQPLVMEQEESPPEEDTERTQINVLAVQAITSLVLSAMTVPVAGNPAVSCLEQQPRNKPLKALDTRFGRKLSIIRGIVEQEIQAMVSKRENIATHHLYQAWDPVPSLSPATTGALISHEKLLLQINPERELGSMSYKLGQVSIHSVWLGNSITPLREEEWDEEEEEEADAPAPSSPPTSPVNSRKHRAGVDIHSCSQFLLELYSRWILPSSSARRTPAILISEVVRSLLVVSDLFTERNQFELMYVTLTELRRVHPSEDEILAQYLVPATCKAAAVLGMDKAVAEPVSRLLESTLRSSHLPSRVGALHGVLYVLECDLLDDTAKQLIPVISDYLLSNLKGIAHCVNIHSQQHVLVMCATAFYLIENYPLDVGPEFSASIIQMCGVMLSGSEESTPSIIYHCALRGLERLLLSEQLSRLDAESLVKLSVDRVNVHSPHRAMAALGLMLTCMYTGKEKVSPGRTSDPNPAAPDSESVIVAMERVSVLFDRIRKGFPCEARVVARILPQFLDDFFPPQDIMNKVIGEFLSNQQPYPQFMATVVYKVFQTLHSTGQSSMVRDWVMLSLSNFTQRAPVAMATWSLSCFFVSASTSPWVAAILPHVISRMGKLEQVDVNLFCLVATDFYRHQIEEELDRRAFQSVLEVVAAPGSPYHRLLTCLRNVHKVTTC
* = called active by the depositor; . = no result shown. Rule as the data show it: active = inhibition above about 50%; inactive = the rest.

SMILES	Pf apPOL block	mHTT CaM bind
Cc1ccc2ccc(C(Nc3ccccn3)c3cccc(O)c3)c(O)c2n1 (centres undefined)	-16	76*
Clc1cccc(Cl)c1CSc1nnc(-c2ccco2)o1	0	-34
Cc1cc(C(c2cc(C)c(N)c(C)c2)c2ccco2)cc(C)c1N	-3	46
COCCN=C1Nc2ccccc2NC12CCCN(C(=O)COc1cccc(Cl)c1)C2 (centres undefined)	-2	23
CCc1nnc(NC(=O)CCCOc2ccc(Cl)cc2Cl)s1	0	-2
O=C(NCc1ccc2[nH]c3c(c2c1)CCCC3)C12CC3CC(CC(C3)C1)C2	-6	98*
Cc1ccccc1CNC(=O)c1cc2n(n1)CCCN(Cc1ccc(Cl)cc1)C2=O	-4	52*
COc1ccc(-n2nc(C(=O)NCC(=O)O)c3ccccc3c2=O)cc1	-3	-1
Cc1ccccc1N1CCN(C(C)C(=O)NCc2cccnc2)CC1 (centres undefined)	-7	6
CCc1ccc(S(=O)(=O)Nc2ccccc2OC)cc1	2	-25
Cc1sc2cc(C(=O)N3CCCCCC3)[nH]c2c1CN1CCOCC1	-3	59*
O=C(c1cc(F)c(F)cc1Cl)N1CCN(c2ccc([N+](=O)[O-])c3cccnc23)CC1	-3	50*
CN1CCN(c2ccc(C(=O)c3ccc(Cl)cc3)cc2[N+](=O)[O-])CC1	-7	62*
COc1ccc(-n2ccn3cc(-c4ccccc4)nc3c2=O)cc1	-2	-6
Cc1cc(C)c2nc(C)cc(NC(=O)c3ccccn3)c2c1	-1	-11
CCN1CCC2(CC1)N=C(c1ccccc1)CC(c1cc(Cl)ccc1O)N2 (centres undefined)	-1	47
O=C(CC1CCN(C(=O)C2CCCCC2)CC1)NCc1ccccc1Cl	-3	5
O=C(Nc1c2c(nn1-c1cccc(Cl)c1)CSC2)c1cccc(Cl)c1	-6	-1
CC(C)C(=O)N1CCN(c2nc3c(s2)CC(C(=O)N2CCCCC2)CC3)CC1 (centres undefined)	2	1
COc1ccc(C(CCN2CCCC(C)C2)c2c(OC)cc(OC)c3c(-c4ccccc4)cc(=O)oc23)cc1 (centres undefined)	-3	100*
Cc1ccc(C)c(NC(NC(=O)c2cc([N+](=O)[O-])cc([N+](=O)[O-])c2)C(Cl)(Cl)Cl)c1 (centres undefined)	2	70*
COc1ccc(C2=COC3(CCCN(C(=O)c4ccc(F)cc4)C3)C2)cc1 (centres undefined)	-9	-4
Cc1ccc(NC=C2C(=O)N(c3ccc(F)cc3F)C(c3cccnc3)S2(=O)=O)cc1 (centres undefined)	-5	.
CS(=O)(=O)N1CC(C(=O)Nc2ccc3c(c2)OCCO3)C2(CCCCC2)C1 (centres undefined)	5	12
Oc1c(Cl)cc(Cl)cc1C=NN=Cc1cc(Cl)cc(Cl)c1O	1	.
SMILES	Pf apPOL block	mHTT CaM bind
CSc1ccccc1NC(=O)Cc1csc(NC(=O)c2ncccn2)n1	-24	100*
COc1ccc(Cl)c2c1NC(c1ccc(F)cc1)C1CC=CC21 (centres undefined)	6	50*
Cc1cc(NC(=O)c2ccccc2)cc(C)c1O	-3	-1
C=CCOc1ccc(C(=O)Nc2sc3c(c2C(=O)NCC)CCCC3)cc1	-6	-2
COc1ccc(C2Oc3ccc(Cl)cc3C3CC(c4ccco4)=NN32)cc1OC (centres undefined)	-20	60*
Cc1cccc(OCC(=O)N2CCCC(C)(C(=O)NCc3cccc(F)c3)C2)c1 (centres undefined)	1	6
COc1cc(NC(=O)Nc2cccc3cccnc23)cc(OC)c1OC	-6	30
O=C(O)CCCNc1cc(N2CCOCC2)c2noc3c2c1C(=O)c1ccccc1-3	-2	52*
O=C1CSC(c2ccccc2[N+](=O)[O-])N1c1ccc(F)cc1 (centres undefined)	-5	6
COc1ccc(NC(=O)Cc2cn(C)c3ccccc23)cc1OC	-4	11
COC(=O)Nc1ccc(S(=O)(=O)NC(C)=O)cc1	0	3
CCN1C(=O)C(C)(C)COc2ccc(NC(=O)Cc3ccc(F)cc3)cc21	5	1
N#CC1=C(N)C(C#N)(C#N)C(c2ccc(Cl)cc2Cl)C2CCCC=C12 (centres undefined)	2	49
Cc1ccc(CNC(=O)C2(C)CCCN(C(=O)c3ccccc3F)C2)cc1 (centres undefined)	-2	-7
CC(C)(C)n1nc2c(c1-n1cccc1)CN(C(=O)c1ccc(=O)[nH]c1)C2	5	21
CCNC(=O)C1Cc2ccc(OC)cc2N2CCN(c3ccc(C)cc3)CC12 (centres undefined)	1	64*
Cc1cccc(N2CCC(C(=O)NCC(C)C)C2=O)c1C (centres undefined)	-2	-2
Cc1nnc(NC(=O)c2ccc(S(=O)(=O)N(CC(C)C)CC(C)C)cc2)o1	-74	51*
Cc1sc2nc(C)n(Cc3ccc(C(F)(F)F)cc3)c(=O)c2c1C	-3	88*
Cn1cccc1C(=O)N1CCc2c(nc3cc[nH]n3c2=O)C1	0	-3
CC1(C)CC(=C2C(=O)c3ccccc3C2=O)C=C2c3ccccc3C(=O)C21 (centres undefined)	0	65*
CCc1nc2c(c(=O)n1CC(=O)Nc1ccccc1)CN(Cc1ccccc1)CC2	0	-3
N#C/C(=C\c1ccc(-c2ccc(Cl)c(Cl)c2)o1)c1[nH]nc(N)c1C#N	-7	95*
CCn1nc(C(=O)Nc2nnc(-c3cccs3)o2)cc1C	5	-5
COc1cccc(-c2nc(C(=O)NC(C)C)cs2)c1	-8	-7
SMILES	Pf apPOL block	mHTT CaM bind
O=[N+]([O-])c1ccc(N2CCCC2)cc1N1CCN(Cc2ccccc2)CC1	-4	53*
O=C(NC1CCCCC1)c1cccc(C2CCCN(C(=O)c3ccccc3)C2)c1 (centres undefined)	-7	15
CCOC(=O)CCCNC(=O)O[C@@H]1C[C@H]2C[C@@H]1[C@H]1CCCCN1C2	-3	85*
CC(C)C1C(=O)N(Cc2cn(CCC3OCCCO3)nn2)CCS(=O)(=O)N1Cc1ccc(-c2ccccc2)cc1 (centres undefined)	-15	56*
CCc1cccc(NC(=O)c2cc3n(n2)CCCN(Cc2ccc(F)cc2)C3=O)c1	-5	1
COc1cccc(CN2CCc3nc(Nc4ccc(F)cc4)ncc3C2)c1OC	-3	100*
COC(=O)c1ccc(Oc2coc3c4c(ccc3c2=O)OCN(Cc2ccc3c(c2)OCO3)C4)cc1	-13	10
CSc1nnc2c(n1)OC(c1ccccn1)Nc1ccc(Br)cc1-2 (centres undefined)	-10	22
CC(C)C[C@@H](CO)N1CCN(CCc2ccccc2)CCC1=O	-1	8
O=C(C1CC1)N1CCCC1c1nc2cc(-c3ccc(F)cc3F)ccc2o1 (centres undefined)	-5	48
CC(C)CC(=O)N1CCC(CCOCc2ccccc2F)CC1	-4	1
Cc1cccc(CN2C(=O)CCc3c(C)nc(-c4ccncc4)nc32)c1	4	-6
O=C(NCc1cccc(F)c1)C1CCCN(C(=O)c2ccccc2F)C1 (centres undefined)	-18	23
CCc1nccn1Cc1nc(-c2ccc(OC)cc2)no1	0	8
COc1ccc(C(CC(=O)N2CCN(c3ccccc3)CC2)c2c(OC)cc(OC)c3ccc(=O)oc23)cc1 (centres undefined)	-5	56*
C[N+]1(CC(O)COc2ccc(C34CC5CC(CC(C5)C3)C4)cc2)CCCC1 (centres undefined)	2	52*
O=C(Cc1nc(-c2cccnc2)n[nH]1)Nc1ccc(F)cc1	-1	-3
COc1cc(C2C(C#N)=C(N)Oc3n[nH]c(-c4cc(OC)c(OC)c(OC)c4)c32)ccc1O (centres undefined)	-3	10
Nc1cc(C2CCN(C(=O)c3ccc(F)c(F)c3)CC2)no1	3	-11
CCCOc1ccc(N2C(=O)CC(N3CCN(CC)CC3)C2=O)cc1 (centres undefined)	1	-11
CC(=NS(=O)(=O)c1ccc(C)cc1)N1CCOCC1	4	-3
Cc1oc(C2CCN(C(=O)c3ccc(F)c(Cl)c3)CC2)nc1C(=O)N1CCCC1	3	-5
Cn1nc(C(=O)NCc2ccc(F)cc2)c2c1CCN(C(=O)c1ccccc1Cl)C2	-7	55*
